Results taken from PubChem BioAssay (NCI).
Several values for one entry are separate records, joined by “and”; a condition that tells them apart may be missing. Identical values can stand only once. This is part of a sample that, as a whole, favours compounds with a hit. Of some 79,000 tested, about 15% had one in any assay. Cut-off read from the data, not from the text of the source: active = growth inhibition above about 70%; inactive = the rest.

Legend:
[1] = NCI Yeast Anticancer Drug Screen. Data for the rad50 strain (AID 155);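 note: 0% = growth of vehicle-only cultures of the same strain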; conditions: S. cerevisiae rad50 strain growth inhibition, stronger effect = higher value; at 50.0 µM unless noted
Summary of the method: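 Vehicle-treated cultures provide the reference for the growth inhibition reported for compound-exposed, repair-deficient yeast.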

[2] = NCI Yeast Anticancer Drug Screen. Data for the mec2-1 strain (AID 157); conditions: S. cerevisiae mec2-1 strain, stronger effect = higher value; at 50.0 µM unless noted
Summary of the method: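 Using mec2-1 yeast: add compound, measure growth, express inhibition versus vehicle-treated cultures.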

[3] = NCI Yeast Anticancer Drug Screen. Data for the sgs1 mgt1 strain (AID 161);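 note: 0% = growth of cultures given vehicle only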; conditions: S. cerevisiae sgs1 mgt1 strain, stronger effect = higher value; at 50.0 µM unless noted
Summary of the method: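 Yeast cells carrying a defined DNA-repair defect were exposed to test compounds. Growth inhibition was measured relative to vehicle-treated controls.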

[4] = NCI Yeast Anticancer Drug Screen. Data for the cln2 rad14 strain (AID 165);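 note: 0% = growth equal to vehicle treated cultures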; conditions: S. cerevisiae cln2 rad14 strain, stronger effect = higher value; at 50.0 µM unless noted
Summary of the method: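 Yeast strain cln2 rad14, bearing defects in cell cycle control and DNA repair, serves as the test system; values reflect growth inhibition compared with vehicle.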

[5] = NCI Yeast Anticancer Drug Screen. Data for the bub3 strain (AID 167); conditions: S. cerevisiae bub3 mutant strain, stronger effect = higher value; at 50.0 µM unless noted
Summary of the method: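 Mutant yeast screening strain plus compound; vehicle-treated cultures serve as the 0% inhibition reference.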

[6] = NCI Yeast Anticancer Drug Screen. Data for the mlh1 rad18 strain (AID 175); conditions: S. cerevisiae mlh1 rad18 strain growth inhibition, stronger effect = higher value; at 50.0 µM unless noted
Summary of the method: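 Steps: expose repair-defective yeast to compound; measure growth; express inhibition against vehicle-treated controls.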

Measured: growth inhibition

O=c1c2cc(O)ccc2n2nnc3ccc(NCCNCCO)c1c32
inactive: [1] -18.4% and -10.8% | [2] -16.3% and -12.1% | [3] -35.1% and -8.7% | [4] 18.1% and 16.9% | [5] 8.3% and 1% | [6] -4.7% and 3.1%

Cc1cc(=O)c2c(o1)C(=O)c1occc1C2=O
inactive: [1] -9.5% | [2] -34.5% | [3] -3.9% | [4] 5.85% | [5] -6.1% | [6] -13%

CCC(c1cccc(C(=O)O)c1)C(C(C)=O)c1ccc(O)cc1 (stereo not given)
inactive: [1] 0.8% | [2] -20.5% | [3] -6.1% | [4] -22.5% | [5] 4% | [6] -5.05%

O=C(O)C(Cc1cccs1)C(=O)O
inactive: [1] -12.8% | [2] 0.6% | [3] -15.2% | [4] 41.5% | [5] -18.6% | [6] -4.25%

Cc1cc([N+](=O)[O-])ccc1P(=O)(O)O
inactive: [1] 8.55% | [2] 7.6% | [3] 0% | [4] -0.65% | [5] -3.8% | [6] -7.95%

[Mn+2].[NH-]C(Cc1ccc(O)cc1)C(=O)O.[NH-]C(Cc1ccc(O)cc1)C(=O)O (stereo not given)
inactive: [1] 0.35% | [2] 15.3% | [3] -10.5% | [4] -19.1% | [5] 0.95% | [6] -13%

CC(=O)OCC1OC(OC(C)=O)C(NC(=O)c2ccccc2)C(OC(C)=O)C1OC(C)=O (stereo not given)
inactive: [1] -2.1% | [2] -3.45% | [3] -3.5% | [4] -20.6% | [5] 17.4% | [6] -1.5%

O=C(/C=C\c1ccc(Cl)c(Cl)c1)c1ccc(Cl)cc1Cl
inactive: [1] 36.1% | [2] 9.35% | [3] -4.6% | [4] 1.65% | [5] 22.1% | [6] 0.7%

Cc1cccc(C)c1NC(=O)c1c(Cl)c(Cl)c(Cl)c(Cl)c1C(=O)O
inactive: [1] -25.9% | [2] 11.8% | [3] -15.7% | [4] -20% | [5] 4.55% | [6] -18.2%

CC12CC(O)C3C(CCC4CC(O)CCC43C)C1CCC2C(=O)CO (stereo not given)
inactive: [1] 13.6% | [2] 14.2% | [3] 7.3% | [4] 13.2% | [5] 12.1% | [6] 10.4%

c1ccc(C(=NN=C(c2ccccc2)c2ccccc2)c2ccccc2)cc1
inactive: [1] 17.9% | [2] 23.9% | [3] 8.4% | [4] 30.5% | [5] 1.25% | [6] 6.25%

CSC(=NC(=O)c1ccccc1)SCCSC(=NC(=O)c1ccccc1)SC
inactive: [1] 6.45% | [2] -7.35% | [3] 2.8% | [4] 33.6% | [5] -3.65% | [6] 6.35%

CS(=O)(=O)OCC1OC(n2ncc(=O)[nH]c2=O)C(O)C1O (stereo not given)
inactive: [1] 6.9% | [2] 13.7% | [3] -7.1% | [4] -2.45% | [5] 2.95% | [6] 11%

O=C(OCC1OCOC2C(COC(=O)c3ccccc3)OCOC12)c1ccccc1 (stereo not given)
inactive: [1] 9.05% | [2] 4.35% | [3] 8.05% | [4] 4.8% | [5] 13.7% | [6] 15.7%

CCOC(=O)C(=O)C(NC(=O)Cc1ccccc1)C(=O)OCC (stereo not given)
inactive: [1] 27.2% | [2] -8.55% | [3] 1.85% | [4] -15.8% | [5] -0.25% | [6] 17.1%

COc1ccc(NC(=O)CC(=O)n2nc(-c3ccccc3)c(N=Nc3ccccc3C(=O)O)c2-c2ccccc2)cc1
inactive: [1] -28.8% | [2] -13.1% | [3] -2.05% | [4] 2.85% | [5] 2.25% | [6] -13.5%

Cc1cc[nH]c(=O)c1[N+](=O)[O-]
inactive: [1] -12.3% | [2] -10.8% | [3] -2.85% | [4] -25.7% | [5] -9.65% | [6] 2.65%

C(=N\N(c1ccccc1)c1ccccc1)/C(c1ccccc1)c1ccccc1
inactive: [1] 2.55% | [2] -3.2% | [3] 1.9% | [4] -3.95% | [5] 2.2% | [6] -4.35%

NC1CCCC2CCC(N)C12 (stereo not given)
inactive: [1] 17.9% | [2] 15.6% | [3] 20.8% | [4] 24.6% | [5] 10.7% | [6] 20.2%

N#C/C(=C\c1cc(Cl)cc(Cl)c1O)c1nc2ccccc2[nH]1
inactive: [1] 43% | [2] 13.7% | [3] 38.4% | [4] 11.5% | [5] 26.9% | [6] 5.65%

COc1cccc(C(=O)c2ccncc2C)c1OC
inactive: [1] -14.6% | [2] -4.45% | [3] 9.95% | [4] -7.95% | [5] 28% | [6] -8.1%

COC(=O)C1(C)CCCC2(C)c3cc(OC)ccc3C(=O)CC12 (stereo not given)
inactive: [1] 24.4% | [2] 12.7% | [3] 28% | [4] 5.95% | [5] 19.6% | [6] 21.7%

Cc1onc(-c2ccccc2)c1C(C)(O)c1ccccc1 (stereo not given)
inactive: [1] 12.8% | [2] 11.2% | [3] 16.6% | [4] -17.9% | [5] 18.2% | [6] 5.7%

CCCC(=O)CC(=O)C(F)(F)F.CCCC(=O)CC(=O)C(F)(F)F.CCCC(=O)CC(=O)C(F)(F)F.[Er]
inactive: [1] 25% | [2] 10.8% | [3] 44.2% | [4] -0.15% | [5] -5.65% | [6] 50.1%

Cn1c(-c2csc(-c3ccc(Cl)cc3)n2)n[nH]c1=S
inactive: [1] 5.65% | [2] 12.8% | [3] 11.6% | [4] 8.3% | [5] 6.35% | [6] -36.1%

CS(=O)(=O)c1cccc(C(=O)O)c1
inactive: [1] 12.4% | [2] 7.65% | [3] 4.05% | [4] -16.1% | [5] 1.35% | [6] -18%

O=C(CC1=Nc2nnc(-c3nnc4n3C(=O)C(CC(=O)c3cccnc3)=N4)n2C1=O)c1cccnc1
inactive: [1] -5% | [2] -8.55% | [3] -1.35% | [4] -19.2% | [5] -6.35% | [6] -12.7%

CCCC(=O)NC1CCc2cc(OC)c(OC)c(OC)c2-c2ccc(OC)c(=O)cc21 (stereo not given)
inactive: [1] 27.4% | [2] -40.5% | [3] 23.1% | [4] -0.9% | [5] 3.45% | [6] 3.2%

CCCCCCCCCCCCC
inactive: [1] -36.4% | [2] -45.8% | [3] -18.2% | [4] 3.7% | [5] -50% | [6] -20.9%

Cc1ccc(O)c(-c2ccnn2-c2ccccc2)c1
inactive: [1] 20.5% | [2] 33.9% | [3] 15.1% | [4] -10.8% | [5] 5.25% | [6] 35.8%

COc1ccc(C=O)c(Cl)c1OC
inactive: [1] 26.8% | [2] 14.4% | [3] 0.95% | [4] 6.55% | [5] -7.85% | [6] -16.8%

COc1ccc2c(c1)CCN1CCCc3ccccc3C21 (stereo not given)
inactive: [1] 22.4% | [2] 2.75% | [3] 6.3% | [4] 25.8% | [5] 14.8% | [6] -5.75%

CC1(C)OC2OC3C(O)C(=O)OC3C2O1 (stereo not given)
inactive: [1] -36.8% | [2] -16.9% | [3] -19.2% | [4] -20% | [5] -2.6% | [6] -7.1%

OCC1OC(OC2C(CO)OC(O)C(O)C2O)C(O)C(O)C1O (stereo not given)
inactive: [1] 19.1% | [2] 14.9% | [3] 13.9% | [4] 13.3% | [5] 20.1% | [6] 13.7%

CN(C(=O)Nc1ccccc1)c1ccc(O)cc1
inactive: [1] 19.4% | [2] -8.55% | [3] -16.4% | [4] -11.9% | [5] -11.9% | [6] 12.7%

Fc1ccccc1-c1nn2c(C34CC5CC(CC(C5)C3)C4)nnc2s1
inactive: [1] 6.45% | [2] -33.1% | [3] -29.6% | [4] -14.5% | [5] -11.8% | [6] -52%

CCOC(=O)c1ccc(NC(=S)Nc2ncccc2C)cc1
inactive: [1] 15.8% | [2] 11.4% | [3] 42.5% | [4] -3.3% | [5] 34.3% | [6] 21.2%

O=C(OC1CCC/C=C\CCCC1)c1ccc(Cl)cc1 (stereo not given)
inactive: [1] 1.45% | [2] -4.35% | [3] -16.4% | [4] -2.1% | [5] -1.5% | [6] 2.45%

CCOC(=O)/C(C)=C\C=C(\C)CCC=C(C)C
inactive: [1] -8.8% | [2] -19.1% | [3] -2.45% | [4] -28.3% | [5] -15.2% | [6] 15.4%

COc1ccc2c(c1[N+](=O)[O-])CC[C@@H]1[C@@H]2CC[C@]2(C)C(=O)CC[C@@H]12
inactive: [1] 20.9% | [2] 21.1% | [3] 0% | [4] 37% | [5] 12.1% | [6] -30.9%
